Screening results deposited in PubChem by The Scripps Research Institute Molecular Screening Center.
hcDAF12 agonist = H. contortus DAF-12 activation, primary screen; HEK293 hcDAF-12 lit1-tk-luc reporter, luminescence; 0% DMSO, 100% Δ7-dafachronic acid; actives 1.4% (n = 370,000); activation, % at 6.8 µM;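 active = activation above the mean of all tested compounds plus 3 SD, cut at about 5.5% in these data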;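 note: 100% = response to 3 µM Δ7-dafachronic acid high control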
DAX1 inh-1 = NR0B1 (DAX1) inhibition. HEK293 Gal4-DAX1 luciferase reporter, luminescence. P51843. actives 0.99% (n = 340,000). inhibition, % at 6.75 µM;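 active = inhibition above the mean over all tested compounds plus 3 SD, cut at about 4.2% in these data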;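 note: 0% = DAX1-transfected cells with DMSO and 100% = empty-vector control cells with DMSO; inhibition shows as a rise in luminescence from relieved DAX1 repression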
DAX1 inh-2 = blocks DAX1 repression of SF-1 activated StAR promoter | inhibition, % at 6.8 µM | actives 1.1% (n = 370,000) | HEK293T StAR-luciferase reporter, SF-1/DAX-1 repression relief;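 active = inhibition above the mean over all tested compounds plus 3 SD, cut at about 3.6% in these data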;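 note: 0% = DAX-1 cells with DMSO and 100% = cells lacking DAX-1 with DMSO; higher inhibition means more luminescence from relief of DAX-1 repression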
SMARCA2 activ = SMARCA2 function activation, primary screen. MG213 cells, MMTV-luciferase reporter, dexamethasone, overnight. activation, % at 9.1 µM. actives 1% (n = 370,000); in the data active = activation above about 7.8%;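 note: 0% = vehicle wells and 100% = reference activator wells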
ssDAF-12 act = activates DAF-12 receptor from parasite S. stercoralis; actives 1% (n = 370,000); AID 652126; HEK293 ssDAF-12/GRIP1 lit1-tk-luc reporter, luminescence; % of 3 µM dafachronic acid response; activation, % at 6.8 µM;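 active = activation above the mean over all tested compounds plus 3 SD, cut at about 0.9% in these data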;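 note: 0% = DMSO-only wells and 100% = 3 µM delta7-dafachronic acid wells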
hgDAF-12 ag = agonists of H. glycines DAF-12 nuclear receptor; HEK293 GAL4-hgDAF12 UAS-luciferase reporter, agonist luminescence; normalized to butyrate control; actives 1.8% (n = 370,000); activation, % at 6.8 µM;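 active = activation above a cutoff set at the mean of all screened compounds plus 3 SD, cut at about 10% in these data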;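 note: 0% = DMSO wells and 100% = sodium butyrate wells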
DAX1 conf = NR0B1 (human) inhibition, confirmation. shares compounds with DAX1 inh-2. HEK293T StAR-promoter luciferase reporter, SF-1/DAX-1 repression. inhibition, % at 6.8 µM. actives 87% (n = 2,400). AID 652134;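 active = inhibition above the average of every tested compound plus 3 SD, cut at about 3.8% in these data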;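 note: 0% = DAX-1 cells with DMSO and 100% = no DAX-1 control cells with DMSO; active compounds raise luminescence by relieving repression of the StAR reporter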
Target sequence (P51843 whole entry, looked up): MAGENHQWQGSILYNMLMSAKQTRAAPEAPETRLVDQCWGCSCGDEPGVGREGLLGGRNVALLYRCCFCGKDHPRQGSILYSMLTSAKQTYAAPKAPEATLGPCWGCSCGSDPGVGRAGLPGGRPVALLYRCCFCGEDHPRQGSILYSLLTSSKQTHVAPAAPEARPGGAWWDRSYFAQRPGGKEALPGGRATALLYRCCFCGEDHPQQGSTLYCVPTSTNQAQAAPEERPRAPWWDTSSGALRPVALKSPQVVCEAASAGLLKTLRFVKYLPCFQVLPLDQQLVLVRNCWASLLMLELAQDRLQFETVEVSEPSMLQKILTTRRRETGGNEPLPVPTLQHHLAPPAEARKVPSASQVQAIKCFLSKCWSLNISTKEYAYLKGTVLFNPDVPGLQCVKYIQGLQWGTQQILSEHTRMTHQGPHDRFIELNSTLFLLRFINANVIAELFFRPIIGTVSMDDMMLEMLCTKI
SF1 mutant ctr = counter-screen for DAX1 inhibitors: nonselective inhibitors with SF-1 AF2 mutant; shares compounds with DAX1 inh-2; HEK293 StAR-luciferase, luminescence; inhibition, % at 6.8 µM; actives 78% (n = 2,400);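 active = inhibition above the mean of all tested compounds plus 3 SD, cut at about 3% in these data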;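 note: 0% = DAX-1 transfected cells with DMSO and 100% = cells without DAX-1 with DMSO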
* marks the source's active call; other numbers are inactive results; · = not tested or not shown. The list is not random: actives were taken first. Their share in the collection is about 4.8%.

SMILES	hcDAF12 agonist	DAX1 inh-1	DAX1 inh-2	SMARCA2 activ	ssDAF-12 act	hgDAF-12 ag	DAX1 conf	SF1 mutant ctr
CS(=O)(=O)N1CCCCC1c1cc(C(=O)Nc2cccc(C#N)c2)no1 (stereo unspecified)	-2.2	·	2.0	3.0	-0.7	4.0	·	·
C[C@@H]1CCCCO[C@@H](CN(C)C(=O)Nc2ccc(C(F)(F)F)cc2)[C@@H](C)CN([C@H](C)CO)C(=O)c2cc(NS(=O)(=O)c3ccc(Cl)cc3)ccc2O1	-0.4	·	-0.9	1.5	-0.9	-2.7	·	·
O=C(Nc1ccc(OC(F)(F)F)cc1)Nc1c(-c2ccc(C(F)(F)F)cc2)nc2ncccn12	-0.1	·	0.9	0.7	-0.5	0.0	·	·
CC(C)(C)NC(=O)C[C@H]1C[C@H](C(=O)N2CCCCC2)[C@@]2(CCc3ccccc3)c3[nH]c4cc(-c5ccco5)ccc4c3CCN2C1=O	-1.8	-0.4	6.1*	-4.7	-1.0	-2.6	0.1	-1.3
NC(=O)c1ccccc1N/C=C/C(=O)c1ccc(F)cc1	3.5	1.4	5.2*	3.7	0.1	10.8*	9.7*	6.4*
CC(=O)c1sc(NC(=O)c2ccc(Br)o2)nc1C	3.3	0.0	4.6*	0.0	2.1*	7.1	4.1*	5.4*
NC(=O)CCn1ccc2ccccc21	1.1	1.6	-1.0	4.8	-1.6	1.4	·	·
CS/C(N)=N/N=C/c1cc(Br)cc(Br)c1O	0.1	-1.5	0.6	-1.4	-1.3	4.5	·	·
O=C(COc1ccc(Cl)cc1Br)NC(=O)NC1CCCC1	0.8	3.4	8.0*	4.7	-0.8	12.7*	7.9*	5.3*
CCc1ccc(CNc2ccc3c(c2)ncn3C)cc1	4.8	1.5	4.6*	4.1	-0.2	6.6	7.9*	6.9*
COCc1c(C(=O)Nc2ccc(Cl)cc2F)oc2ccccc12	4.8	3.7	0.2	1.6	-1.2	3.2	·	·
CC1=C(C(=O)Nc2ccc(CC(=O)NCc3ccc(OC(C)C)cc3)cc2)SCCO1	5.9*	-0.2	14.6*	7.0	1.0*	7.9	22.9*	-3.2
O=C(c1cc(COc2c(F)cccc2F)on1)N1CCCCCC1	1.1	0.1	4.8*	7.9*	-0.5	6.5	4.6*	3.0*
Cc1nc2c(Cl)c(C)nn2c2c1CCC2	-0.5	-0.3	0.0	3.0	-1.6	0.5	·	·
CSc1ccccc1OCc1cc(C(=O)N(C)Cc2ccc3nsnc3c2)no1	5.3	3.0	5.3*	7.8	-0.1	11.4*	6.5*	3.1*
Cc1nc2ccc(NC(=O)c3ccc(Br)o3)cc2s1	1.0	2.3	6.2*	7.3	-1.5	4.7	13.8*	7.6*
C=CCN=C1NC(c2ccccc2)C(C(=O)OC)=C(C)N1C (stereo unspecified)	-0.3	·	0.9	1.9	-1.1	3.2	·	·
O=C(NCCc1cccc(Cl)c1)c1cccs1	3.5	0.1	4.5*	3.9	-1.5	10.8*	6.6*	3.8*
OC[C@H]1O[C@H](c2nc(-c3nc(-c4cccs4)no3)cs2)C[C@@H]1O	3.0	·	4.8*	2.3	0.0	11.8*	5.7*	2.6
CC(OC(=O)CC1CCCC1)C(=O)Nc1ccc(S(N)(=O)=O)cc1 (stereo unspecified)	-0.1	-0.6	4.9*	-2.8	-0.7	1.2	1.8	0.9
Cc1ccc(C(=O)Nc2ccc(Cl)cc2C)c(Cl)c1	4.8	0.8	6.7*	1.4	-0.4	12.2*	7.2*	5.4*
Cc1noc(C)c1CSc1nc2ccccc2[nH]1	-0.5	0.1	0.4	-1.3	-1.3	-0.7	·	·
O=C(Nc1nccs1)Oc1ccccc1	-0.3	0.3	0.6	-0.1	-1.7	-0.6	·	·
CS(=O)(=O)c1ccc2nc(NC(=O)c3cc([N+](=O)[O-])cc([N+](=O)[O-])c3)sc2c1	-0.3	0.5	-0.1	2.6	-0.7	0.7	·	·
CC(=O)Nc1cccc(NC(=O)c2cccc3cccnc23)c1	0.1	-0.5	-0.2	0.0	-1.8	1.0	·	·
